Gal4-VP16 FLuc: counter-screen for ROR gamma inhibitors: Gal4-VP16 reporter. Drosophila S2 Gal4-VP16 UAS-luciferase, luminescence, 20 h. Potency, µM (titrated, usually from 53.6 µM), for the others: at the top dose activity, negative = inhibition, actives largely listed as inhibitors. hit rate 3.5% among 310,000;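 note: Gal4-VP16 expression switched on by copper sulfate through the metallothionein promoter; nearly all actives have a fitted effect of over 50% in size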
ELG1 repair inh: ELG1-dependent DNA repair inhibition; HEK293T ELG1-luciferase reporter, luminescence, 16 h; DNA damage induced by 5-fluorouridine; Potency, µM (highest dose often 46.1 µM), for inactives: at the top dose activity change, negative = inhibition, actives largely listed as inhibitors; hit rate 2.3% among 330,000; note: nearly all actives have a fitted effect of over 55% in size
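Cells (2,000 per well) received 5-fluorouridine plus test compound or DMSO and were incubated 16 hr at 37 °C, 5% CO2. Luciferase activity was read by luminescence 30 min after ONE-Glo addition; signal suppression marked inhibition of damage-induced ELG1 function.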
TDP1 cell CPT: DT40-hTDP1 cell growth loss with CPT. AID 686979. chicken DT40 Tdp1-/-;hTDP1 cells + 20 nM CPT, ATP luminescence, 48 h. hit rate 12% among 420,000. Potency, µM (highest dose often 46.2 µM), without a hit: top-dose activity change, negative = growth inhibition, actives largely listed as inhibitors; note: nearly all actives have a fitted effect of over 55% in size
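Chicken DT40 Tdp1-/- cells stably complemented with human TDP1 were seeded at 400 cells/well in medium containing 20 nM camptothecin, exposed to pin-transferred compounds, and grown at 37 °C for at least 48 hr. Viability was read as ATP luminescence.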
RORgamma inh: ROR gamma (mouse) transcription inhibition; P51450; Drosophila S2 Gal4-RORgamma UAS-luciferase reporter, 20 h; Potency, µM (highest dose often 53.6 µM), for the others: at the highest dose activity change, negative = inhibition, actives largely listed as inhibitors; hit rate 5.4% among 310,000; AID 2551; note: nearly all actives have a fitted effect of over 60% in size
Target sequence (P51450 whole entry, looked up, the tested form may be a part): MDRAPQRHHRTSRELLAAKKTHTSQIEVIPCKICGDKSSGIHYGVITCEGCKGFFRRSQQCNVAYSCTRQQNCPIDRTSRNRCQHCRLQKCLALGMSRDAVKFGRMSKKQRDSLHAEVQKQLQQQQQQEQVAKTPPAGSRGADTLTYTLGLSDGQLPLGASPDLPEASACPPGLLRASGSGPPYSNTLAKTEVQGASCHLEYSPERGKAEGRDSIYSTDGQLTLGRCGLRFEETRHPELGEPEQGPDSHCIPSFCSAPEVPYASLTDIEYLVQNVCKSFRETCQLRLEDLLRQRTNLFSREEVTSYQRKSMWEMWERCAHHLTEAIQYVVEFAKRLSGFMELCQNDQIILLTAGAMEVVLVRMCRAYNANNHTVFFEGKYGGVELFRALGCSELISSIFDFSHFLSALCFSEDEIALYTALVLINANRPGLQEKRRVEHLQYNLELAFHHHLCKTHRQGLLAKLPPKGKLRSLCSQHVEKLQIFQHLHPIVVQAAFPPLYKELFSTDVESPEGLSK
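Stably transfected Drosophila Schneider cells are the test system, with ROR gamma fused to Gal4 and luciferase under UAS control; luminescence is read after 20 hr of 700 uM copper sulfate induction at ambient temperature.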
ALOX12 inh: ALOX12 (human) lipoxygenase inhibition | hit rate 1.1% among 580,000 | Potency, µM (top dose mostly 108 µM), inactives show at the top dose activity change, negative = inhibition, most hits filed as inhibitors | AID 1671190 | purified 12hLO, xylenol orange hydroperoxide absorbance | P18054
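Purified human 12hLO at 150 nM in 25 mM Hepes, 0.01% Triton X-100, pH 7.0, preincubated 15 min at room temperature with compound. Reaction started with 40 uM arachidonic acid, 30 min at room temperature. Hydroperoxide measured by Fe-xylenol orange, 573/405 nm absorbance ratio.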
TDP1 cell noCPT: qHTS for Inhibitors of human tyrosyl-DNA phosphodiesterase 1 (TDP1): qHTS in cells in absence of CPT | AID 686978, 2013 | DT40 Tdp1-/- hTDP1 cells, no CPT, ATP luminescence, 48 h | Potency, µM (titrated, usually from 46.2 µM), for the others: at the highest dose activity change, negative = growth inhibition, usual class: inhibitors | hit rate 15% among 420,000; note: nearly all actives have a fitted effect of over 55% in size
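No-CPT arm: Tdp1-/-;hTDP1 DT40 cells (400/well) plus compounds, incubated ≥48 hr at 37 °C. Readout CellTiter-Glo luminescence.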
* marks the source's active call; other numbers are inactive results; ? = inconclusive; / = not tested or not shown; ! = a repeat was not active; [ ] = another dose, or the depositor's remark. A selection: hits, their analogues and other compounds. The true share with any hit is near 15%. Calls come from the whole dose curve; as a rule, active = well fitted curve in the direction sought with a large enough effect; inconclusive = small, poorly fitted or top-dose-only effect, or another doubt; inactive = no such curve, though single readings can be large; an effect the other way counts as inactive or inconclusive. % is set by controls: 0 for no effect and ±100 for the full control effect; potency is the fitted concentration of half-maximal effect.

SMILES	Gal4-VP16 FLuc	ELG1 repair inh	TDP1 cell CPT	RORgamma inh	ALOX12 inh	TDP1 cell noCPT
COc1ccccc1S(=O)Cc1ccc(C(=O)NCCc2ccc(Cl)cc2)o1 (configuration not stated)	2%	?	?	-6%	/	?
CC1CCc2noc(NC(=O)c3cc(=O)c4cc(Cl)ccc4o3)c2C1 (configuration not stated)	/	/	/	/	-16%	/
C=CCSc1n[nH]c(-c2ccc(OCCCC)cc2)n1	8.9µM*	?	?	8.9µM*	19%	?
Cc1cc(C)c(NC(=O)CSc2nc(COc3ccccc3)nc3ccccc23)c(C)c1	16µM*	?	23µM*	?	19%	18µM*
COCCNC(=O)/C(C#N)=C1\N=C(NC(=O)c2ccco2)c2ccccc21	/	/	?	/	7%	?
CCc1ccc(CCOc2ccc(CC3SC(=O)NC3=O)cc2)nc1 (configuration not stated)	28%	/	21µM*!	37%	?	?
Cc1nc(C)c(C(=O)N(C)C2CCc3nn(CC4CC4)c(=O)n3CC2)s1 (configuration not stated)	/	/	/	/	64%	/
O=C(Oc1ccc(-c2ccccc2)cc1)c1ccco1	/	/	-22%	/	-1%	-16%
COc1ccccc1-c1nc(Nc2ccncc2)c2ccccc2n1	9%	/	?	-32%	28µM*	?
CN(C)S(=O)(=O)Oc1cccc(C(=O)Nc2ccc([N+](=O)[O-])cc2)c1	5%	?	?	61%	-2%	8.2µM*
COc1ccc(C(=O)N2CCC(c3nc4ccccc4s3)CC2)cc1Cl	/	/	26µM*	/	-18%	10µM*
CCc1c(C)sc(NC(=S)N2CC(C)OC(C)C2)c1C(=O)OC (configuration not stated)	-16%	-6%	1%	7.1µM*	9%	?
COc1ccccc1SC(C)C(=O)NC1CCCC1 (configuration not stated)	/	/	/	/	9%	/
Cc1cccc(C(=O)N2CCCC(c3cc(N4CCOCC4)ncn3)C2)c1 (configuration not stated)	/	/	/	/	11%	/
CCCCCCCCCCCCCCCC[N+](C)(C)CCl	/	/	1.8µM*	/	?	2.3µM*
CCOC(=O)C(CC)/C(C)=N\NC(=O)c1ccccc1O (configuration not stated)	13µM*	18%	16µM*	10µM*	12%	23µM*
Cn1ccnc1C(O)(c1nnc(-c2ccccc2)o1)C(F)(F)F (configuration not stated)	?	?	0%	7.1µM*	493%	-12%
COc1ccc(C2=NC(c3ccccc3)CO2)cc1 (configuration not stated)	13µM*	?	/	10µM*	/	/
COc1ccc(C2N=C(N)N=C(N)N2c2ccc(C)cc2)cc1 (configuration not stated)	7%	-3%	6.5µM*	20%	-3%	?
COCC(C)n1c(SCc2cc(C(=O)OC)c(C)o2)nc2ccccc2c1=O (configuration not stated)	-6%	?	4.1µM*	1%	-8%	5.8µM*
COc1ccc(/C=N/NC(=O)CCCOc2ccc(Cl)cc2Cl)cc1	-3%	-8%	1%	22%	4%	4%
CCOc1ccc(CNC(=O)c2ccc3c(c2)N(Cc2ccccc2)CCS3)cc1	/	/	?	/	-11%	13µM*
CCOc1ccc(NC(=O)c2cc3c(-c4ccccc4F)nn(C)c3s2)cc1	/	/	?	/	?	-10%
CC(=O)c1c(C)[nH]c(C(=O)OCC(=O)NCCc2ccc(F)cc2)c1C	-3%	21µM*	?	11%	0%	23µM*
Clc1ccc(/C=N/Nc2nn[nH]n2)cc1	1%	3%	0%	-6%	?	-17%
SMILES	Gal4-VP16 FLuc	ELG1 repair inh	TDP1 cell CPT	RORgamma inh	ALOX12 inh	TDP1 cell noCPT
O=C(CN1CCN(C(=O)c2ccco2)CC1)Nc1cc(Cl)ccc1Cl	-13%	?	-30%	-3%	0%	-28%
O=c1oc2ccccc2cc1S(=O)(=O)N1CCCCCC1	/	/	/	/	0%	/
CC1CCN(S(=O)(=O)c2nnc(NC(=O)c3cccc(Cl)c3)s2)CC1	-10%	?	13µM*	38%	14%	21µM*
Cc1nn2c(=O)cc(CSc3nc4ccccc4[nH]3)nc2s1	-11%	2%	-14%	4µM*	-1%	-15%
COc1ccc(CCNC(=O)c2cc(-c3cc(C)ccc3O)n[nH]2)cc1OC	1%	23µM*	?	9%	-8%	?
COCCn1c(CN2CCN(c3ccccc3)CC2)nc2c1c(=O)n(C)c(=O)n2C	/	/	10µM*	/	2%	10µM*
Cc1ccc(C2=NC3(CCN(C(=O)c4cc(F)ccc4F)CC3)ON2)cc1	/	/	/	/	2%	/
Cc1c(NC(=S)NC(=O)C(c2ccccc2)c2ccccc2)cccc1C(=O)O	0%	2%	-11%	-23%	?	6%
COc1ccccc1NCC(O)COc1ccc(C(C)(C)C)cc1 (configuration not stated)	-14%	11%	15µM*	28%	?	16µM*
COc1ccc(-c2noc([C@@H]3C[C@@H](O)CN3Cc3cccc(C#N)c3)n2)cc1	/	/	/	/	1%[176 µM]	/
O=C(NCc1ccccc1)c1nc(S(=O)(=O)Cc2ccccc2)ncc1Cl	2.8µM*	-23%	2.9µM*	5µM*	-1%	2.3µM*
COc1ccc(NC(=O)CN(C)C(=O)c2cccc(S(=O)(=O)N3CCN(Cc4ccccc4)CC3)c2)cc1	-3%	6%	18µM*	0%	/	12µM*
O=C(N/N=C/c1cc(Br)cc(Br)c1O)c1cccc(N2CCCC2=O)c1	10µM*	?	5.2µM*	3.5µM*	0%	1.5µM*
COc1ccc(CCNC(=O)c2ccc3c(c2)c(C)c(C)n3Cc2ccccc2)c(OC)c1OC	/	/	23µM*	/	-29%	?
COc1ccccc1NC(=O)C1=C(C)Nc2nc(SCc3cccc(F)c3)nn2C1c1ccc(C(=O)O)cc1 (configuration not stated)	/	/	-9%	/	-17%	4%
CCOC(=O)c1c(NC(=O)COc2cccc3c2CCN(CC)C3=O)sc2c1CCC2	4%	?	?	8%	-3%	8.2µM*
CS(=O)(=O)c1cccc(OCCOc2ccc(F)cc2)c1	/	/	/	/	65%	/
CS(=O)(=O)N(CC(=O)Nc1ccc(C(N)=O)cc1)C1CCCCC1	-9%	1%	-6%	-6%	-11%	-23%
Cc1ccc(C2=C(c3ccc([N+](=O)[O-])cc3)C(=O)OC2)cc1C	6%	-29%	?	-24%	-21%	18µM*
COCc1nc(CCNC(=O)c2sc(C)nc2C)no1	/	/	/	/	37%	/
CC1(C)CC2(CCO1)C(Nc1ccccc1)=NC(=S)N2c1ccccc1 (configuration not stated)	3%	-17%	-3%	25%	0%	?
CC(=O)N1c2ccc(S(=O)(=O)N3CCC(C(=O)Nc4cc(C)cc(C)c4)CC3)cc2CC1C (configuration not stated)	2%	1%	?	31%	10%	?

Screening results: PubChem, National Center for Advancing Translational Sciences (NCATS)
